Inhibition % (higher = more inhibition) data for 23 compounds are collected here from PubChem BioAssay AID651551 (Sanford-Burnham Center for Chemical Genomics, 2012).

The assay is described as follows: GAPDH versus PEG-3 reporter suppression – cell-based, luminescence, counter-screen for PEG-3 promoter inhibitor project, SAR follow-up (AID 651551). The following applies: HeLa PEG-Prom / GAPDH luciferase reporter, 6 or 24 h, run 1, 6 h; at 99 µM (top of the series). Background: Counterscreens check selectivity or assay interference.
On to `CCn1cc(C(=O)NCc2ccco2)c(=O)c2cc(S(=O)(=O)N3CCCC3)ccc21`, for which the inhibition % (higher = more inhibition) came to 37.8%.
`Cc1cc(NC(=O)c2ccccc2C(F)(F)F)n(-c2nc3ccccc3[nH]2)n1` had an inhibition % (higher = more inhibition) of 89.3%.
`Cc1cc(NC(=O)c2ccccc2)n(-c2nc3ccccc3[nH]2)n1`: the inhibition % (higher = more inhibition) is 21.2%.
As for `Cc1nc(NC(=O)c2ccccc2)sc1-c1csc(Nc2cccc(Cl)c2C)n1`, the inhibition % (higher = more inhibition) worked out at 27%.
Take `COc1ccc(Cl)cc1Nc1nc(-c2sc(NC(=O)c3ccccc3)nc2C)cs1`: the inhibition % (higher = more inhibition) amounted to 44.4%.
Compound `Cc1cc(NC(=O)c2cccc(C)c2C)n(-c2nc3ccccc3[nH]2)n1` returned an inhibition % (higher = more inhibition) of 13.7%.
The compound `O=C(Nc1nccs1)c1nn(-c2ccccc2)c(=O)c2ccccc12` returned an inhibition % (higher = more inhibition) of 28%.
Take `CCCn1nc(C(=O)Nc2nc3ccccc3s2)c2ccccc2c1=O`: the inhibition % (higher = more inhibition) came out at 42.8%.
For `CCCn1nc(C(=O)Nc2nc(-c3ccncc3)cs2)c2ccccc2c1=O`, the inhibition % (higher = more inhibition) turned out to be 44.4%.
`Cc1ccc(Cl)cc1Nc1nc(-c2sc(NC(=O)c3ccco3)nc2C)cs1` had an inhibition % (higher = more inhibition) of 35.5%.
`COc1ccccc1Nc1nc(-c2sc(NC(=O)c3ccco3)nc2C)cs1` had an inhibition % (higher = more inhibition) of 51%.
Consider `COCCCNC(=O)c1ccc(Cn2c(=O)c3ccccc3n(Cc3ccccc3C#N)c2=O)cc1`, for which the inhibition % (higher = more inhibition) worked out at 25.3%.
Turning to `Cc1cc(NC(=O)c2ccccc2)n(-c2nc3ccccc3n2C)n1`, the inhibition % (higher = more inhibition) was 28.6%.
The compound `Cc1nc(NC(=O)c2ccccc2)sc1-c1csc(Nc2ccccc2)n1` gave an inhibition % (higher = more inhibition) of 81.9%.
To `Cc1nc(NC(=O)c2ccccc2)sc1-c1csc(Nc2ccccc2Cl)n1` belongs 32%; to `COc1ccc(-n2nc(C(=O)NCC(=O)Nc3ccc(OC)c(OC)c3)c3ccccc3c2=O)cc1`, 69.4%.
Turning to `COc1ccc(-n2nc(C(=O)NCC(=O)Nc3cccc(OC)c3)c3ccccc3c2=O)cc1`, the inhibition % (higher = more inhibition) came to 31.1%.
With `O=C(Nc1nc(-c2ccccc2)cs1)c1nn(-c2ccccc2)c(=O)c2ccccc12`, the inhibition % (higher = more inhibition) turned out to be 32.8%.
To `CCn1nc(C(=O)Nc2nc(-c3ccccn3)cs2)c2ccccc2c1=O` belongs 38.3%; to `CCCn1nc(C(=O)Nc2nc(-c3ccccn3)cs2)c2ccccc2c1=O`, 81.9%; to `COc1ccc(-n2nc(C(=O)NCC(=O)Nc3cc(OC)c(OC)c(OC)c3)c3ccccc3c2=O)cc1OC`, 29.5%.
Consider `O=C(Nc1nc2ccccc2s1)c1nn(-c2ccccc2)c(=O)c2ccccc12`, for which the inhibition % (higher = more inhibition) was 27%.
Take `Cc1cc(NC(=O)c2ccccc2C)n(-c2nc3ccccc3[nH]2)n1`: the inhibition % (higher = more inhibition) came out at 44.4%.
